Most compounds without a hit are left out; they make up all but 2.4% or so of the library.
D2 antag: antagonists of human D2 dopamine receptor; inhibition, % at 10 µM; P14416; AID 485344; 2% of 340,000 active; HEK293 TREx D2 cells, calcium flux, dopamine EC80; in the data active = inhibition above about 30%; inactive = below that, where a call was filed; note: 0% is about no effect
Target sequence (P14416 whole entry, looked up): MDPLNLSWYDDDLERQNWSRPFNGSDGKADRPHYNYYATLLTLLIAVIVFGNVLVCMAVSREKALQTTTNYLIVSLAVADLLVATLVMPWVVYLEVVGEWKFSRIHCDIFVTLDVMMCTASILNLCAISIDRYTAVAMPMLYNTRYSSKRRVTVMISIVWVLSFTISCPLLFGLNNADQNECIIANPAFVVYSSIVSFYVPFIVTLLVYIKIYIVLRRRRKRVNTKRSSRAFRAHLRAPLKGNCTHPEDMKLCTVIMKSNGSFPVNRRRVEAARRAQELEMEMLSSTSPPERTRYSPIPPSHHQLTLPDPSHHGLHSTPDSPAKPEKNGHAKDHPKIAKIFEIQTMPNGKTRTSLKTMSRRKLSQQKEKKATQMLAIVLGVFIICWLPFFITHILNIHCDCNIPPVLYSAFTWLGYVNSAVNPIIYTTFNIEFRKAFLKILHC
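Compounds are added to dye-loaded, induced HEK293 T-REx cells coupled to calcium release via D2; after a 3 min kinetic read an EC80 dopamine stimulus is given and fluorescence is recorded for 3 more min.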
D2 ag-1: D2 dopamine receptor (human) agonism; 0.53% of 340,000 active; activation, % at 2 µM; HEK293 T-REx D2 cells, calcium flux agonist mode;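 active = activation over 3 SD above normal in the single-dose calcium agonist read, cut at about 30% in these data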; note: 0% is about no effect
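Agonism is scored from calcium flux in a force-coupled, inducible HEK293 cell line expressing D2, read kinetically for 180 s after compound addition against dopamine controls.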
D2 PAM-1: positive allosteric modulators of human D2 dopamine receptor; P14416; DiscoveRx D2 beta-arrestin cells, luminescence, 90 min; 100% = 57 uM dopamine signal; potentiation, % (test concentration not listed); 0.23% of 360,000 active; in the data active = potentiation above about 50%
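D2 cells co-treated with compound plus 50 nM dopamine (EC20) for 90 min at 37 deg C to detect potentiation. Beta-arrestin recruitment was read as enzyme-fragment luminescence after 1 h at ambient temperature. Full response was set by 57 uM dopamine.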
D2 ag-2: human D2 receptor agonism in beta-arrestin assay | P14416 | DiscoveRx PathHunter D2 beta-arrestin, luminescence, 90 min; 100% = 57 uM dopamine signal | activation, % (no concentration beside the values) | 0.084% of 360,000 active; in the data active = activation above about 40%
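DiscoveRx PathHunter D2 beta-arrestin cells (2,100/well) attached overnight, then compound-stimulated 90 min at 37 C in HBSS/10 mM HEPES/0.1% Tween-20 buffer; beta-galactosidase complementation read by luminescence after 1 h at ambient temperature. Dopamine 57 uM final (EC100) as control.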
D2 PAM-2: positively modulates the human D2 dopamine receptor allosterically. P14416. HEK293 T-REx D2, calcium flux, EC20 dopamine potentiation. potentiation, % at 10 µM. 0.34% of 340,000 active. AID 485347;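 active = potentiation over 3 SD above the plate norm, cut at about 30% in these data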; note: 0% is about no effect
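Using a no-wash calcium dye in inducible, force-coupled HEK293 Trex cells expressing D2, we tracked fluorescence each second for 180 s after compound, then for 180 s after EC20 dopamine to detect augmented signalling.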
* = called active by the depositor.

For Cc1ccc2nc(SCC(=O)N3CCCCCC3)nc(=O)n2c1 the results were D2 antag 1.1, D2 ag-1 0.9, D2 PAM-1 -3.6, D2 ag-2 -0.5 and D2 PAM-2 -8.7.
For Cn1c(=O)c2[nH]c(-c3ccccc3Cl)c(O)c2n(C)c1=O the results were D2 PAM-1 25.1 and D2 ag-2 3.8.
For Cc1ccc(N2C(=O)CS(=O)(=O)C23C(=O)N(Cc2ccccc2F)c2ccccc23)cc1Cl (stereo unspecified) the results were D2 ag-1 0.8 and D2 PAM-2 -5.1.
Screening c1ccc(CCCCNCC2COc3ccccc3O2)cc1 (stereo unspecified) returned D2 antag 95.9*, D2 ag-1 8.2, D2 PAM-1 -4.7, D2 ag-2 -1.8 and D2 PAM-2 -42.6.
For Cc1noc(C)c1CSc1nc2[nH]ncc2c(=O)n1-c1ccccc1 the results were D2 antag -28.4, D2 ag-1 0.1, D2 PAM-1 -6.0, D2 ag-2 -3.3 and D2 PAM-2 31.8*.
COc1ccc(S(=O)(=O)/C(C#N)=C/Nc2ccccc2F)cc1 was read as D2 antag 39.8*, D2 ag-1 -0.4, D2 PAM-1 -5.9, D2 ag-2 1.4 and D2 PAM-2 -2.4.
`Cc1ccc(Cl)c(NC(=O)Nc2csc3c2CCCC3)c1` gave D2 ag-1 -0.3 and D2 PAM-2 -23.9.
For O=C(CSc1nnc(-c2ccccc2)c(-c2ccccc2)n1)N1CCc2ccccc21 the results were D2 antag 69.0*, D2 ag-1 -0.6, D2 PAM-1 -4.4, D2 ag-2 0.5 and D2 PAM-2 -2.3.
Screening O=C(O)c1cn(Cc2ccccn2)c(=O)c2ccccc12 returned D2 antag 10.2, D2 ag-1 1.2, D2 PAM-1 4.9, D2 ag-2 -1.9 and D2 PAM-2 -1.4.
`C/C(=N\NC(=O)c1ccc(C(=O)N/N=C(\C)c2ccco2)o1)c1ccco1` gave D2 antag -27.7, D2 ag-1 0.6, D2 PAM-1 -0.1, D2 ag-2 -1.3 and D2 PAM-2 7.9.
Screening COc1ccc(Cl)cc1S(=O)(=O)N1CCN(Cc2ccc3c(c2)OCO3)CC1 returned D2 antag -0.5, D2 ag-1 -0.1, D2 PAM-1 -5.8, D2 ag-2 -0.8 and D2 PAM-2 -7.1.
Screening Cc1ccc(Nc2nc(=O)c3cccnc3s2)c(Br)c1 returned D2 antag -2.9, D2 ag-1 -0.8, D2 PAM-1 -5.1, D2 ag-2 -2.0 and D2 PAM-2 0.0.
Screening COc1ccc(NC(=O)c2cc(-c3ccccc3F)no2)cc1 returned D2 ag-1 0.5 and D2 PAM-2 2.8.
For CCN(C(=O)C1CCN(S(=O)(=O)c2ccc3c(c2)oc(=O)n3C)CC1)c1cccc(C)c1 the results were D2 antag 38.9*, D2 ag-1 0.2, D2 PAM-1 -1.2, D2 ag-2 -3.2 and D2 PAM-2 3.8.
`CN1CCN(C(c2cccc(Cl)c2)c2ccccc2Cl)CC1` (stereo unspecified) gave D2 antag 82.6*, D2 ag-1 0.3, D2 PAM-1 -34.0, D2 ag-2 -5.7 and D2 PAM-2 -27.8.
`O=C(NCCOc1ccccc1F)c1cccc(S(=O)(=O)N2CCN(c3ccccc3)CC2)c1` gave D2 antag 35.4*, D2 ag-1 2.1, D2 PAM-1 29.3, D2 ag-2 3.2 and D2 PAM-2 4.9.
`N#C/C(=C/c1ccc(N2CCCCC2)o1)C(=O)Nc1ccc2ccccc2c1` gave D2 antag 47.0*, D2 ag-1 105.5*, D2 PAM-1 -17.2, D2 ag-2 -9.1 and D2 PAM-2 -14.8.
For COc1ccc(CCN2C(=O)CN(C3CCCCCC3)C(=O)C2c2ccc(OC(C)C)c(OC)c2)cc1OC (stereo unspecified) the results were D2 ag-1 -0.1 and D2 PAM-2 13.6.
Screening COc1ccc(C(=O)NCC(C)C)c(OC)c1 returned D2 antag -6.3, D2 ag-1 0.9, D2 PAM-1 -3.1, D2 ag-2 -0.6 and D2 PAM-2 44.3*.
`Cc1ccc(S(=O)(=O)NNC(=O)CCC(=O)Nc2ccc(C)c(C)c2)cc1` gave D2 antag 31.5*, D2 ag-1 0.5, D2 PAM-1 -28.8, D2 ag-2 -12.5 and D2 PAM-2 9.8.
COc1cc(Nc2cc(C)nc3ncnn23)cc(OC)c1 was read as D2 antag 25.7, D2 ag-1 0.7, D2 PAM-1 -5.1, D2 ag-2 4.1 and D2 PAM-2 4.8.
Cc1cc(=O)oc2c3c(cc(OCC(=O)NCC(=O)N[C@H](C(=O)O)C(C)C)c12)OC(C)(C)CC3 was read as D2 antag 30.1*, D2 ag-1 -0.2, D2 PAM-1 2.5, D2 ag-2 1.2 and D2 PAM-2 13.8.
For C=CCSc1ncc(CO)n1Cc1ccccc1 the results were D2 antag 36.5*, D2 ag-1 0.5, D2 PAM-1 -9.5, D2 ag-2 -4.5 and D2 PAM-2 1.6.
Screening O=C(NC1CCN(Cc2ccccc2)CC1)C1COc2ccccc2O1 (stereo unspecified) returned D2 antag 34.2*, D2 ag-1 -1.8, D2 PAM-1 -45.6, D2 ag-2 3.1 and D2 PAM-2 -24.9.
COc1cccc(-c2nc(-c3ccccc3)c(-c3ccccc3)[nH]2)c1OCC(=O)O was read as D2 antag -5.9, D2 ag-1 1.1, D2 PAM-1 65.4*, D2 ag-2 4.8 and D2 PAM-2 -3.9.
FC(F)(F)c1cccc(CN2CCN(c3ncccn3)CC2)c1 was read as D2 PAM-1 inconclusive and D2 ag-2 48.0*.
Screening O=[N+]([O-])c1ccccc1OCCNCc1ccccc1 returned D2 antag 78.1*, D2 ag-1 23.2, D2 PAM-1 -76.2, D2 ag-2 1.5 and D2 PAM-2 -31.4.
`C=CCNC(=O)CC(=O)N/N=C/c1ccc(C(=O)OC)cc1` gave D2 antag 33.4*, D2 ag-1 0.8, D2 PAM-1 -9.2, D2 ag-2 1.1 and D2 PAM-2 -2.1.
Screening COc1ccc(C(=O)N2CCN(C3CCC(c4ccccc4)CC3)CC2)cc1OC (stereo unspecified) returned D2 antag -2.5, D2 ag-1 0.8, D2 PAM-1 -16.2, D2 ag-2 -3.4 and D2 PAM-2 -18.7.
Screening COc1cccc(N2C(=O)C(CC(=O)Nc3ccccc3)N(CCc3sccc3C)C2=O)c1 (stereo unspecified) returned D2 ag-1 0.4 and D2 PAM-2 -21.8.
For COc1cccc(C2CC(=O)Nc3c2c(=O)n(C)c2nc4ccccc4n32)c1OC (stereo unspecified) the results were D2 ag-1 0.0 and D2 PAM-2 0.1.
Cc1ccc(-n2nc3c([n+]2[O-])CCc2nonc2-3)cc1 was read as D2 antag 52.9*, D2 ag-1 -1.7, D2 PAM-1 -3.4, D2 ag-2 7.3 and D2 PAM-2 4.1.
Cc1c(C(=O)NCCCN2CCCC2=O)oc2ccc(S(=O)(=O)N3CCOCC3)cc12 was read as D2 antag 44.3*, D2 ag-1 0.8, D2 PAM-1 -5.6, D2 ag-2 -1.6 and D2 PAM-2 -3.8.

High-throughput results from PubChem.
